Each structure is given as a SMILES string. Inconclusive results are not listed. Calls of active or inactive are those of the source. The calls were made as follows, unless noted: active = hit-call score of the fitted dose curve at least 0.9, where 1 is the maximum; inconclusive = response in the unintended direction; inactive = score below 0.9.

We go through five compounds from PubChem BioAssay (EPA / NIEHS).

Read-out in test [1]: ABC Transporter (ABCB1), ABCB1 (gene 5243)
The test can be described thus: CLD_ABCB1_48hr: CellzDirect (CLD) Gene Expression Assay for ABC Transporter (ABCB1) at 48 hours (AID 2283695). An outline of the steps:
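ABCB1 mRNA was measured by quantitative nuclease protection assay (chemiluminescence) 48 h after dosing. Human hepatocyte cultures from two separate donors received fresh dosing solutions daily for two days, with 0.2% DMSO as vehicle. Positive-direction fit against DMSO.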

Read-out in test [2]: glucuronosyltransferase (UGT1A1), UGT1A1 (gene 54658)
The test can be described thus: CLD_UGT1A1_24hr: CellzDirect (CLD) Gene Expression Assay for glucuronosyltransferase (UGT1A1) at 24 hours (AID 2283696). An outline of the steps: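 UGT1A1 transcript induction was measured by quantitative nuclease protection assay (chemiluminescence) in human hepatocyte cultures 24 h after daily fresh dosing, with 0.2% DMSO as vehicle and baseline.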

Read-out in test [3]: ABC Transporter (ABCB11), ABCB11 (gene 8647)
The test can be described thus: CLD_ABCB11_48hr: CellzDirect (CLD) Gene Expression Assay for ABC Transporter (ABCB11) at 48 hours (AID 2283697). As to the method:
CLD_48hr is a cell-based, multiplexed-readout assay that uses hepatocyte, a human liver primary cell, with measurements taken at 48 hours after chemical dosing in a 96-well plate.CLD_ABCB11_48hr is one of 16 assay component(s) measured or calculated from the CLD_48hr assay. It is designed to make measurements of mRNA induction, a form of inducible reporter, as detected with chemiluminescence signals by Quantitative Nuclease Protection Assay (qNPA) technology.Data from the assay component CLD_ABCB11_48hr was analyzed at the endpoint, CLD_ABCB11_48hr, in the positive analysis fitting direction relative to DMSO as the negative control and baseline of activity. […] Furthermore, this assay endpoint can be referred to as a primary readout. […]
Human hepatocyte cultures were treated daily for two consecutive days with fresh dosing solutions containing appropriate concentrations of the 320 ToxCast chemicals (chemical identities were blinded to CellzDirect and other ToxCast collaborators), vehicle control (0.2% DMSO), and positive control inducers as summarized in Table 1. […] Cultures for each treatment group (i.e., media, vehicle [0.2% DMSO], positive control inducers [multiple concentrations], and the ToxCast chemicals [multiple concentrations]) were observed and cell morphology was assessed relative to vehicle control cultures at each harvest time point (0, 6, 24, or 48 h). […]

Read-out in test [4]: Cytochrome P450 3A4 (Homo sapiens) (UniProt P08684)
The test can be described thus: CLD_CYP3A4_48hr: CellzDirect (CLD) Gene Expression Assay for xenobiotic metabolism (CYP3A4) at 48 hours (AID 2283698). As to the method: (§1) CLD_48hr is a cell-based, multiplexed-readout assay that uses hepatocyte, a human liver primary cell, with measurements taken at 48 hours after chemical dosing in a 96-well plate.CLD_CYP3A4_48hr is one of 16 assay component(s) measured or calculated from the CLD_48hr assay. It is designed to make measurements of mRNA induction, a form of inducible reporter, as detected with chemiluminescence signals by Quantitative Nuclease Protection Assay (qNPA) technology.Data from the assay component CLD_CYP3A4_48hr was analyzed at the endpoint, CLD_CYP3A4_48hr, in the positive analysis fitting direction relative to DMSO as the negative control and baseline of activity. Using a type of inducible reporter, gain-of-signal activity can be used to understand changes in the reporter gene as they relate to the gene CYP3A4. Furthermore, this assay endpoint can be referred to as a primary readout. To generalize the intended target to other relatable targets, this assay endpoint is annotated to the cyp intended target family, where subfamily is xenobiotic metabolism.
Human hepatocyte cultures were treated daily for two consecutive days with fresh dosing solutions containing appropriate concentrations of the 320 ToxCast chemicals (chemical identities were blinded to CellzDirect and other ToxCast collaborators), vehicle control (0.2% DMSO), and positive control inducers as summarized in Table 1. Due to the large number of treatment groups and chemicals examined, the ToxCast chemicals were divided into two groups (spanning two independent cultures of hepatocytes from separate donor preparations (Hu778: ToxCast plates 1 and 2; Hu776: ToxCast plates 3 and 4). Each preparation of human hepatocyte cultures was treated with respective vehicle control, medium only control, set of six positive controls/reference chemicals for the five hepatic receptor pathways, and a subset of eight of the ToxCast chemicals (indoxacarb, pyrithiobac-sodium, norflurazon, cyhalofop-butyl, methomyl, thiram, acetochlor, and propiconazole). These replicate data, coupled with internal replicates designed within the blinded ToxCast chemical library, provided additional data to evaluate interindividual differences between hepatocyte preparations and their potential impact on chemical profiles.Cell morphology and integrity were evaluated using phase-contrast microscopy as an indicator of hepatocyte cell health (Tyson & Green, 1987). Cultures for each treatment group (i.e., media, vehicle [0.2% DMSO], positive control inducers [multiple concentrations], and the ToxCast chemicals [multiple concentrations]) were observed and cell morphology was assessed relative to vehicle control cultures at each harvest time point (0, 6, 24, or 48 h). […] Images were evaluated at the conclusion of the study to assess changes in cell integrity and account for the effects of chemical exposure on uncharacteristic changes in concentration-dependent gene expression profiles. The results from these determinations of apparent cytotoxicity were annotated (yes/no) alongside the corresponding qNPA data for reference.At the conclusion of each treatment period, hepatocyte cultures (96-well) were washed with 1 volume of HBSS, lysed by addition of 25 ul ArrayPlate lysis buffer (HTG, Tucson, AZ), and 70 ul/well of Denaturation Oil, denatured by incubation at 95C for 10 min, and frozen at approximately -70C until analysis by nuclease protection assay (qNPA) (Roberts et al., 2007). […]

Read-out in test [5]: Cytochrome P450 2B6 (Homo sapiens) (UniProt P20813)
The experiment in a line: CLD_CYP2B6_48hr: CellzDirect (CLD) Gene Expression Assay for xenobiotic metabolism (CYP2B6) at 48 hours (AID 2283699).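 Also: actives raise transcript level above DMSO so potency reflects induction.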 On the procedure: as §1, with “plate.CLD_CYP2B6_48hr” for “plate.CLD_CYP3A4_48hr”, “CLD_CYP2B6_48hr” for “CLD_CYP3A4_48hr”, “CLD_CYP2B6_48hr,” for “CLD_CYP3A4_48hr,”, “CYP2B6.” for “CYP3A4.”
Human hepatocyte cultures were treated daily for two consecutive days with fresh dosing solutions containing appropriate concentrations of the 320 ToxCast chemicals (chemical identities were blinded to CellzDirect and other ToxCast collaborators), vehicle control (0.2% DMSO), and positive control inducers as summarized in Table 1. […] These replicate data, coupled with internal replicates designed within the blinded ToxCast chemical library, provided additional data to evaluate interindividual differences between hepatocyte preparations and their potential impact on chemical profiles.Cell morphology and integrity were evaluated using phase-contrast microscopy as an indicator of hepatocyte cell health (Tyson & Green, 1987). Cultures for each treatment group (i.e., media, vehicle [0.2% DMSO], positive control inducers [multiple concentrations], and the ToxCast chemicals [multiple concentrations]) were observed and cell morphology was assessed relative to vehicle control cultures at each harvest time point (0, 6, 24, or 48 h). […] Images were evaluated at the conclusion of the study to assess changes in cell integrity and account for the effects of chemical exposure on uncharacteristic changes in concentration-dependent gene expression profiles. […]

Read-out in test [6]: Cytochrome P450 2C19 (Homo sapiens) (UniProt P33261)
The test can be described thus: CLD_CYP2C19_48hr: CellzDirect (CLD) Gene Expression Assay for xenobiotic metabolism (CYP2C19) at 48 hours (AID 2283700).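 Also: fitted upward so actives raise CYP2C19 mRNA above the 0.2% DMSO vehicle.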 An outline of the steps: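 CYP2C19 mRNA induction read by chemiluminescent quantitative nuclease protection assay after 48 h, with fresh compound added daily for two days to cultured human liver hepatocytes. Activity fitted upward against 0.2% DMSO vehicle.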

Read-out in test [7]: Cytochrome P450 2C9 (Homo sapiens) (UniProt P11712)
The test can be described thus: CLD_CYP2C9_48hr: CellzDirect (CLD) Gene Expression Assay for xenobiotic metabolism (CYP2C9) at 48 hours (AID 2283701; active = hit-call score of the fitted dose curve at least 0.9, where 1 is the maximum; inactive = score below 0.9). Summed up:
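mRNA level measured by quantitative nuclease protection (S1 digestion, chemiluminescent detection) in lysates of human primary hepatocytes exposed 48 h with daily re-dosing. Induction fitted positively versus 0.2% DMSO; morphology-based cytotoxicity flagged yes/no.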

Read-out in test [8]: xenobiotic metabolism (CYP1A2), CYP1A2 (gene 1544)
The test can be described thus: CLD_CYP1A2_48hr: CellzDirect (CLD) Gene Expression Assay for xenobiotic metabolism (CYP1A2) at 48 hours (AID 2283703). An outline of the steps:
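Cytotoxicity was flagged yes/no from morphology, while CYP1A2 transcript induction was detected by qNPA chemiluminescence after a 48-hour exposure. Human primary hepatocyte cultures from separate donors received fresh dosing solutions daily over two days, with 0.2% DMSO as vehicle and baseline.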

Test [9] can be described thus: CLD_ACTIN_48hr: CellzDirect (CLD) Gene Expression Assay for Baseline Control (Actin) at 48 hours (AID 2283702). An outline of the steps: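 Background-control actin mRNA read by qNPA chemiluminescence at 48 h. Human hepatocyte cultures from two donors received fresh multi-concentration chemical doses daily for two days; 0.2% DMSO served as vehicle baseline.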
Read-out in test [10]: Broad substrate specificity ATP-binding cassette transporter ABCG2 (Homo sapiens) (UniProt Q9UNQ0)
The experiment in a line: CLD_ABCG2_48hr: CellzDirect (CLD) Gene Expression Assay for ABC Transporter (ABCG2) at 48 hours (AID 2283704). As to the method:
as §1, with “plate.CLD_ABCG2_48hr” for “plate.CLD_CYP3A4_48hr”, “CLD_ABCG2_48hr” for “CLD_CYP3A4_48hr”, “CLD_ABCG2_48hr,” for “CLD_CYP3A4_48hr,”, “ABCG2.” for “CYP3A4.”, “transporter” for “cyp”, “ABC transporter.” for “xenobiotic metabolism.”
Human hepatocyte cultures were treated daily for two consecutive days with fresh dosing solutions containing appropriate concentrations of the 320 ToxCast chemicals (chemical identities were blinded to CellzDirect and other ToxCast collaborators), vehicle control (0.2% DMSO), and positive control inducers as summarized in Table 1. […] These replicate data, coupled with internal replicates designed within the blinded ToxCast chemical library, provided additional data to evaluate interindividual differences between hepatocyte preparations and their potential impact on chemical profiles.Cell morphology and integrity were evaluated using phase-contrast microscopy as an indicator of hepatocyte cell health (Tyson & Green, 1987). Cultures for each treatment group (i.e., media, vehicle [0.2% DMSO], positive control inducers [multiple concentrations], and the ToxCast chemicals [multiple concentrations]) were observed and cell morphology was assessed relative to vehicle control cultures at each harvest time point (0, 6, 24, or 48 h). […]

Sequence of Broad substrate specificity ATP-binding cassette transporter ABCG2 (Homo sapiens) (Q9UNQ0 whole entry, looked up): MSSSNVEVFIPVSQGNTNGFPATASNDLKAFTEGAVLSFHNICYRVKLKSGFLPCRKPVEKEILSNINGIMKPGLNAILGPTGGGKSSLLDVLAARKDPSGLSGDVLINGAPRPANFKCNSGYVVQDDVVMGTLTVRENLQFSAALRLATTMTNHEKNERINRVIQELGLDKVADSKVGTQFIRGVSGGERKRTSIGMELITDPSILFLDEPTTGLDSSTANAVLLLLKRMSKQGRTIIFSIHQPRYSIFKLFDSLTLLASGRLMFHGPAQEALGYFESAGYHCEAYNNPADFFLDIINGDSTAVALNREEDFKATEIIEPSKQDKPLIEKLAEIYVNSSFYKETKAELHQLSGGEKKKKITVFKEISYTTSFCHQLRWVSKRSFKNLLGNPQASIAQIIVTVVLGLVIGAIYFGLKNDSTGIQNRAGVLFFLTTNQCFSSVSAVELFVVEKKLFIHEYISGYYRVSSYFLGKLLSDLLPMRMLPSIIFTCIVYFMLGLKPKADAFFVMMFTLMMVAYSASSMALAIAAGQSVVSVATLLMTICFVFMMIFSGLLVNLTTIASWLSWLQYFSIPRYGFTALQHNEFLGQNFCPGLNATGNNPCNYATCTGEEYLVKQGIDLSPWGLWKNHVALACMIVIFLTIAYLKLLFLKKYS
Sequence of Cytochrome P450 3A4 (Homo sapiens) (P08684 whole entry, looked up): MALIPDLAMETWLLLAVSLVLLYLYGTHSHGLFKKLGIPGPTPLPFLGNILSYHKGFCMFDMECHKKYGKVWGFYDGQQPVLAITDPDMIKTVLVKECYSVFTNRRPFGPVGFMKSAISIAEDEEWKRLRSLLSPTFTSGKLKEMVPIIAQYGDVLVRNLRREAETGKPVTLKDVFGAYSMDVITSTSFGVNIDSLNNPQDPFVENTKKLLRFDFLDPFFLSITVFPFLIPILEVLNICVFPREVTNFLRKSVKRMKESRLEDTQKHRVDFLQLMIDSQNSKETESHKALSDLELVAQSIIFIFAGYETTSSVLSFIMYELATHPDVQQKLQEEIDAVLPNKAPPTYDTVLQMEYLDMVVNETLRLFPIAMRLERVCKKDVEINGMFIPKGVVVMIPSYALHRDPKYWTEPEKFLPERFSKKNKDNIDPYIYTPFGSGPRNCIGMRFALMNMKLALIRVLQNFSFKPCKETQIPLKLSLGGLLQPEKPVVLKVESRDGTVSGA
Sequence of Cytochrome P450 2C19 (Homo sapiens) (P33261 whole entry, looked up): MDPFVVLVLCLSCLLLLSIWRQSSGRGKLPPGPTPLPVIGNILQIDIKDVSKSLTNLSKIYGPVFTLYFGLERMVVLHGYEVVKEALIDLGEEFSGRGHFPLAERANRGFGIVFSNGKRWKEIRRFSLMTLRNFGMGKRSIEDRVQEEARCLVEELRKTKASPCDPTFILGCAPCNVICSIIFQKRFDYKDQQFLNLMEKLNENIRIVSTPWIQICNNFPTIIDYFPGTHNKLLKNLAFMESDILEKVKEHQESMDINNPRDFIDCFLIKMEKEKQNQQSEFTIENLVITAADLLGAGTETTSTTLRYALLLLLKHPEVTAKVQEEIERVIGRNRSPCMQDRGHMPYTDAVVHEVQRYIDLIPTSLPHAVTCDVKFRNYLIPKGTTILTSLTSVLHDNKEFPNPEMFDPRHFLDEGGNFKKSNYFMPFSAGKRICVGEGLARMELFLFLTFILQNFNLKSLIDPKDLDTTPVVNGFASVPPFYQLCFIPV

Take `CCSC(=O)N(CC)C1CCCCC1`: the call in [1], in test [2], in test [3], in test [6], in [7] and in test [8] was inactive. Further, the figures for the AC50 in [4] and in test [5] were 0.000988 µM (active) and 0.000515 µM (active), respectively.
`CN(C)c1nc(=O)n(C2CCCCC2)c(=O)n1C`: the result in [2], in test [3], in test [4], in test [9] and in test [8] was inactive.
Regarding `CCC(C)(CC)c1cc(NC(=O)c2c(OC)cccc2OC)on1`, the result in test [1], in [2], in test [7] and in [10] was inactive. In addition, the concentration at half-maximal activity (AC50) in [4] was 0.126 µM (active); in [5] it was 0.26 µM (active); in [8], 4.25 µM (active).
`CCNc1nc(NC(C)C)nc(SC)n1`: the compound was classed as inactive in [1], in test [2], in test [9], in test [8] and in test [10]. Besides, the AC50 is 5.88 µM (active) in [4] and 1.9 µM (active) in test [5].
`Cc1ccccc1CO[C@@H]1C[C@@]2(C(C)C)CC[C@]1(C)O2`: the result in test [1], in test [6] and in test [10] was inactive. Moreover, the concentration at half-maximal activity (AC50) is 5.18 µM (active) in test [2], 10.4 µM (active) in [4], 4.16 µM (active) in test [5] and 11.5 µM (active) in test [8].

As a reminder, the AC50 is the midpoint of the concentration-response curve, whichever way the signal moves.
